AmpC inh detg = AmpC beta-lactamase inhibition with detergent present. P00811. AmpC hydrolysis of nitrocefin, absorbance 480 nm, 0.01% Triton. Potency, µM (highest dose often 114 µM), inactives show at the top dose activity change, negative = inhibition, hits mostly inhibitors. 370,000 compounds, 0.041% hits;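 note: 0% = no-compound wells and -100% = no-enzyme wells; nearly all actives have a fitted effect of over 25% in size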
Target sequence (P00811 whole entry, looked up): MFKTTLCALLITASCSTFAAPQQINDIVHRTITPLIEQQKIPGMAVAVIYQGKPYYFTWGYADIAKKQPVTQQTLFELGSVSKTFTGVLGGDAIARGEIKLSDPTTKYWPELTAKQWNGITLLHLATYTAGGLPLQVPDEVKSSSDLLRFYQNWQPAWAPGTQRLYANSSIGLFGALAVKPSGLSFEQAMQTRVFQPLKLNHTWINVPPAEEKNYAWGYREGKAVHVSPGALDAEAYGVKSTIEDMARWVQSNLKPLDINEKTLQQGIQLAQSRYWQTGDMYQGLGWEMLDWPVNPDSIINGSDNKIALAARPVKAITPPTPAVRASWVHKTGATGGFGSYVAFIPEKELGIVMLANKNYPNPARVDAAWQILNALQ
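20 mM phosphate pH 7.0 + 0.01% (detergent screen) or 0.0001% Triton X-100; 5.3 nM AmpC reagent; cpd preinc 15 min RT; nitrocefin (800 uM stock) to start; A480 q20 s × 4 min; Activity was normalised to no-enzyme and no-compound control wells.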
Pf growth 96h = P. falciparum growth inhibition at 96 hours | P. falciparum luciferase reporter growth, 96 h | Potency, µM (top dose mostly 28.7 µM), without a hit: at the highest dose activity change, negative = inhibition, actives largely listed as inhibitors | 320,000 compounds, 6.9% hits | AID 504834
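Delayed-death screen, second-generation endpoint: infected erythrocytes, 2% hematocrit, 0.05% parasitemia final; 96 hours at 37 C, 5% CO2; luciferase detection reagent; luminescence decrease equals reduced growth.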
Pf growth 48h = P. falciparum growth inhibition at 48 hours (one generation) | P. falciparum luciferase growth in erythrocytes, 48 h | Potency, µM (doses to about 28.7 µM), for inactives: at the top dose activity change, negative = inhibition, hits mostly inhibitors | 310,000 compounds, 5.9% hits
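Luciferase-expressing P. falciparum in infected erythrocytes (2% hematocrit, 0.1% parasitemia final) in RPMI 1640/0.5% Albumax were exposed to compound for 48 hours at 37 C, 5% CO2; growth read as luminescence.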
AMA1-RON2 inh = disrupts binding of P. falciparum AMA1 to RON2; AlphaScreen AMA1-biotinylated RON2 peptide binding; Potency, µM (series often up to 58.2 µM), for the others: at the highest dose activity change, negative = inhibition, most hits filed as inhibitors; 360,000 compounds, 0.2% hits; AID 720542;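 note: 0% = vehicle wells and -100% = peptide control; nearly all actives have a fitted effect of over 45% in size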
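AMA1 (3D7) with his tag at 25 nM final met compounds first, then biotinylated RON2 peptide at 25 nM; detection used donor plus acceptor beads, 10 µg/mL apiece, read by AlphaScreen after 30 min at room temperature.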
AmpC inh no detg = AmpC beta-lactamase inhibition without detergent; P00811; AmpC nitrocefin hydrolysis, absorbance 480 nm, 0.0001% Triton; Potency, µM (titrated, usually from 57.1 µM), for inactives: top-dose activity change, negative = inhibition, hits mostly inhibitors; 330,000 compounds, 0.52% hits;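 note: plate controls were no compound for no effect and no enzyme for full effect; nearly all actives have a fitted effect of over 20% in size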
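20 mM phosphate pH 7.0 + 0.01% (detergent screen) or 0.0001% Triton X-100; 5.3 nM AmpC reagent; cpd preinc 15 min RT; nitrocefin (800 uM stock) to start; A480 q20 s × 4 min; Activity was normalised to no-enzyme and no-compound control wells.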
HCV inh = HCV inhibition; Huh7.5.1 HCVcc-Cre infection, luciferase reporter, 44 h; 340,000 compounds, 3.4% hits; AID 651820; Potency, µM (titrated, usually from 41.8 µM), for the others: at the top dose activity change, negative = inhibition, actives largely listed as inhibitors
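A cell-based infection assay in which seeded cells (1,000 per well) receive test compound after 4 h, are inoculated with HCVcc-Cre at approximately 0.5 moi, and are incubated 44 h before luminescence detection.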
* = called active by the depositor; i = inactive; u = inconclusive; x = no result shown; [ ] = dose if it differs, or a comment. In the library only some 11% were active in any assay of this set; here they are far more common. Calls come from the whole dose curve; as a rule, active = well fitted curve in the direction sought with a large enough effect; inconclusive = small, poorly fitted or top-dose-only effect, or another doubt; inactive = no such curve, though single readings can be large; an effect the other way counts as inactive or inconclusive. Unless noted, % is set by controls: 0 for no effect and ±100 for the full control effect; potency is the fitted concentration of half-maximal effect.

SMILES	AmpC inh detg	Pf growth 96h	Pf growth 48h	AMA1-RON2 inh	AmpC inh no detg	HCV inh
Cn1c(Oc2ccccc2NCc2cc(Br)ccc2O)cc(=O)n(C)c1=O	u	u	u	-2%	22µM*	u
CCOc1ccc(CNC(=O)CN2C(=O)C3CCCCN3c3ccc(C(=O)N4CCCC4)cc32)cc1 (stereo not drawn)	19%	x	x	x	x	x
O=C(c1cccs1)N1N=C(c2ccccc2)CC1c1ccccc1 (stereo not drawn)	2%	2.6µM*	u	23%	-5%	14µM*
CCOC(=O)N1CCN(C(=O)c2cccn3c(=O)c4cc(Br)ccc4nc23)CC1	2%	14%	-14%	10%	-11%	2%
Cc1nn(CC(=O)Nc2ccc(OC(F)(F)F)cc2)c(=O)c2c(C)n(-c3ccc(Cl)cc3)nc12	13%	x	x	x	x	x
CSc1ccc(-c2nc(CSCC(=O)NCCCN3CCOCC3)c(C)o2)cc1	u	9.3µM*	x	-2%	111%	-18%
Cc1cccc(N2CCN(C3=NC(=O)/C(=C\c4cn[nH]c4-c4ccccc4)S3)CC2)c1	-7%	12µM*	5.2µM*	-2%	-40%	1%
CC(=O)Nc1ccc(C(=O)Nc2ccc(S(=O)(=O)N3CCOCC3)cc2)cc1	-5%	8.3µM*	u	-4%	-10%	-12%
COC(=O)CN1C(=O)C(O)(CC(=O)c2ccc(Cl)cc2)c2ccccc21 (stereo not drawn)	u	79%	-11%	-3%	4%	6%
CCOC(=O)C1(CCOc2ccccc2)CCN(Cc2ccc3nonc3c2)CC1	5%	10%	u	2%	18%	10µM*
Cc1[nH]c(N=Nc2ccccc2)nc1N=Nc1ccccc1	-11%	9.3µM*	3.7µM*	-35%	-48%	13µM*
COc1ccc(NC(=O)Cn2c(=O)n(-c3cccc(C)c3)c(=O)c3c2c2cc(C)ccc2n3C)cc1OC	5%	x	x	x	x	x
O=C(Cn1ncc(Cl)c(Cl)c1=O)N1CCN(Cc2ccccc2)CC1	-11%	u	u	-9%	1%[11.4 µM]	3.5µM*
Oc1ccc(Nc2nc(N3CCCC3)c3ccccc3n2)cc1	-3%	7%	0.47µM*	4%	-34%	u
O=C(Cn1c(=O)n(Cc2nc(-c3ccccc3)no2)c(=O)c2cc3c(cc21)OCO3)Nc1cccc(C(F)(F)F)c1	27%	x	x	x	x	x
Cc1oc(-c2cccs2)nc1CS(=O)CC(=O)NCCCN1CC(C)CC(C)C1 (stereo not drawn)	u	12µM*	x	-1%	-1%	-4%
O=c1c2sc3ccccc3c2n(Cc2ccc(F)cc2)c(=O)n1Cc1ccccc1	-1%	x	x	x	x	x
CCCC[n+]1c(C)sc2cc(OC)ccc21	-5%	24%	-1%	0%	111%	6%
CC(C)C(=O)OC1=CN(Cc2ccccc2)S(=O)(=O)c2ccccc21	17%	x	x	x	x	x
COc1ccc(OC)c(-c2csc(NC(=O)C3CSC4(C)CCC(=O)N34)n2)c1 (stereo not drawn)	u	u	u	-21%	47%	3.2µM*
O=C(COCc1cc(-c2ccc(F)cc2)on1)Nc1cc(Cl)cc(Cl)c1	18%	x	x	x	x	x
COc1ccc(N(C)S(=O)(=O)c2cccc(C(=O)NC3CCCCC3C)c2)cc1 (stereo not drawn)	-7%	u	u	-6%	1%	u
COc1ccc(CNC(=O)C2CCN(C(=O)c3ccc(-n4ccc5ccccc54)s3)CC2)cc1	2%	x	x	x	x	x
COc1ccc(NC(=O)CN2C(=O)c3ccccc3Sc3ccc(C(=O)N4CCOCC4)cc32)c(OC)c1	-1%	-14%	10µM*	18%	128%	-9%
Cc1cc(C)cc(NC(=O)c2cc(S(=O)(=O)N3CCCCC3)c[nH]2)c1	0%	x	x	x	x	x
SMILES	AmpC inh detg	Pf growth 96h	Pf growth 48h	AMA1-RON2 inh	AmpC inh no detg	HCV inh
CCC(=O)c1ccc(OCC(=O)Nc2cccc(S(=O)(=O)N(C)c3ccccc3)c2)cc1	1%	-5%	u	21%	-28%	11µM*
COc1ccccc1Cn1c(CNS(=O)(=O)c2ccccc2Cl)nc2cccnc21	2%	x	x	x	x	x
CCc1ccccc1NC(=O)Cn1nnc(C(=O)Nc2ccc(OC)c(OC)c2)c1N	13%	x	x	x	x	x
O=C1NC(c2cn(-c3ccccc3)nc2-c2cccs2)C(C(=O)c2cccnc2)C(O)(C(F)(F)F)N1 (stereo not drawn)	u	13µM*	x	-1%	0%	15%
NC(N)=N/N=C/c1ccccc1	2%	-47%	x	1%	-13%	7%
Cc1cccc(-n2c(SCC(N)=O)nnc2-c2ccco2)c1	u	24%	u	-4%	-7%	16%
CCn1c(-c2cc(-c3cc(C)ccc3C)nc3ccccc23)n[nH]c1=S	u	2.6µM*	u	1%	-3%	-1%
Cc1cnc(C(=O)OCc2ccc(C#N)cc2)cn1	-7%	42%	9%	-21%	-11%	2%
OCC(O)CS (stereo not drawn)	x	15%	2%	x	x	x
CCOc1ccc(S(=O)(=O)N2CCN(C(=O)c3cc(S(=O)(=O)N4CCOCC4)ccc3C)CC2)cc1	u	3.7µM*	8.3µM*	-9%	259%	6%
O=C(CSc1nc2ccccc2nc1Cc1ccc(Cl)cc1)Nc1ccc2c(c1)OCO2	-3%	x	x	x	x	x
CC(C)(C)OC(=O)NCc1ccc(NC(=O)c2nc[nH]c2C(=O)N[C@@H](Cc2ccccc2)C(=O)OCc2ccccc2)cc1	-2%	4.1µM*	8.3µM*	101%	-8%	13%
CC(C)(C)C(=O)NC(=S)NNC(=O)C(c1ccccc1)c1ccccc1	1%	u	13µM*	102%	-34%	u
O=C(Nc1ccc(N2CCN(C(=O)c3ccccc3)CC2)cc1)c1ccc2c(c1)OCO2	4%	-5%	u	-6%	-14%	22µM*
Oc1ccc(Cl)cc1-c1cc(-c2ccccc2)n[nH]1	u	-29%	7.4µM*	120%	u	10µM*
Clc1ccc(-c2noc(CN3CCCC3)n2)cc1	-1%	u	152%	-11%	-4%	u
O=C(COC(=O)C1(c2ccccc2)CC1)N1CCN(c2ccc(F)cc2)CC1	6%	10µM*	-9%	-14%	18%	u
Cc1ccnc(SCC(=O)Nc2sc3c(c2C#N)CCCC3)n1	1%	-7%	u	-3%	60%	7.9µM*

Source: PubChem BioAssay
